1 sequence from patent US20030180744, “High affinity oligonucleotide ligands to growth factors” (GILEAD SCIENCES, INC., published 2003) can be followed below.

Common to all, as to assay: filter; Kd target / Kd hKGF
In assay [1] the target is bFGF (Homo sapiens, UniProt P09038 P09038:143-288). To be noted: tags: R&D Systems; pseudoknot; ssRNA; 2'-F pyrimidines.
Assay [2] concerns the target aFGF (Homo sapiens, UniProt P05230 P05230:16-155). To be noted: tags: R&D Systems; pseudoknot; ssRNA; 2'-F pyrimidines.
Assay [3] addresses T1, KGF (rat) (Rattus norvegicus, UniProt Q02195 Q02195:32-194).
T1 sequence: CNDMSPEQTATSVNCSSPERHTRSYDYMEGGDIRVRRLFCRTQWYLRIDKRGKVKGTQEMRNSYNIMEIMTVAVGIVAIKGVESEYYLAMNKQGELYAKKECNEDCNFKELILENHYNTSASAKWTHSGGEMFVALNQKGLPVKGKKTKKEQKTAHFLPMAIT
To be noted: tags: QED Advanced Research Technologies; pseudoknot; ssRNA; 2'-F pyrimidines.

Chain of bFGF (P09038 143-288, one chain of several): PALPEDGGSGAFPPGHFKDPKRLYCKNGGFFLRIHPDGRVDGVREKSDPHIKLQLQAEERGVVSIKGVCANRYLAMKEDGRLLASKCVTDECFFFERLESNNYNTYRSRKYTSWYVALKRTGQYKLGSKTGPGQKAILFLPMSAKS
Chain of aFGF (P05230 16-155, one chain of several): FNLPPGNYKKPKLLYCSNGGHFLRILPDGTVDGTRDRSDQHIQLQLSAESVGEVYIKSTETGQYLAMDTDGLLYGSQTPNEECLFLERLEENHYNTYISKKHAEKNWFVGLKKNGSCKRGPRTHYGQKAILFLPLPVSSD

As for “GGGAGGACGAUGCGGUGGUCUCCCAAUUCUAAACUUUCUCCAUCGUAUCUGGGCCAGACGACUCGCCCGA”, the binding signal in assay [1] came out at 1070; in assay [2] it was 38600; in assay [3] it was 1250.
